# In the supplement of paper PMC10849652:
# About 7,900 targets were measured; listed, in parts, are those with a hit and a random draw of the rest. About 0.6% of all pairs of compound and target were hits. Values without a mark were called inactive.
# What was measured:
# Test in all cases: log2 fold change, soluble protein after heating vs DMSO (PISA); higher = thermal stabilisation; K562 cells, 10 uM, 30 min; active = over 0.2 and 3.5 SD of the protein, either way, in both replicates (recomputed)
# [1] = compound: CC1=C(C=C(C=C1)NC(=O)C2=CC(=CC=C2)C(C)(C)C#N)NC3=CC4=C(C=C3)N=CN(C4=O)C
# How it was run: (§1)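 Values are thermal stability changes relative to control samples and are taken from duplicates. They are stated as log2 fold changes. Before quantification by TMTpro 16plex LC-MS/MS with equalised channel sums, K562 cells at 2×10^6 cells/mL were treated with 10 μM compound for 30 min, heated in aliquots for 3 min across 48°C-58°C, pooled, extracted in PBS with 0.5% NP-40 at 4°C, and centrifuged at 21,000xg for 90 min to give the soluble supernatant.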
# [2] = compound: CC1=C(C=C(C=C1)NC(=O)C2=CC(=CC=C2)N(C)C)NC(=O)C3=CC=C(C=C3)O
# How it was run: as §1
# [3] = compound: CC1=CC=C(C=C1)SC2=C3C=C(SC3=CN=C2)C(=O)N
# How it was run: as §1
# [4] = compound: CC1=NC(=CC=C1)C2=C(N=C(N2)C(C)(C)C)C3=CC4=NC=CN=C4C=C3
# How it was run: as §1
# [5] = compound: CCCCN(Cc1ccc(C(=O)NO)cc1)C(=O)Nc1ccccc1 [Nexturastat A]
# How it was run: as §1
# [6] = compound: CCCS(=O)(=O)Nc1ccc(F)c(C(=O)c2c[nH]c3ncc(-c4ccc(Cl)cc4)cc23)c1F [vemurafenib]
# How it was run: as §1
# [7] = compound: CCCS(=O)(=O)Nc1ccc(F)c(C(=O)c2c[nH]c3ncc(Cl)cc23)c1F
# How it was run: as §1
# [8] = compound: CCCc1cc(C)[nH]c(=O)c1CNC(=O)c1cc(-c2ccnc(N3CCN(C)CC3)c2)cc2c1cnn2C(C)C
# How it was run: as §1
# [9] = compound: CCN(CC)Cc1ccc2cc(COC(=O)Nc3ccc(C(=O)NO)cc3)ccc2c1 [givinostat]
# How it was run: as §1
# [10] = compound: CCN(CCCOc1ccc2c(Nc3cc(CC(=O)Nc4cccc(F)c4)[nH]n3)ncnc2c1)CCOP(=O)(O)O [barasertib]
# How it was run: as §1
# UniProt O75822, sequence (O75822 whole entry, looked up): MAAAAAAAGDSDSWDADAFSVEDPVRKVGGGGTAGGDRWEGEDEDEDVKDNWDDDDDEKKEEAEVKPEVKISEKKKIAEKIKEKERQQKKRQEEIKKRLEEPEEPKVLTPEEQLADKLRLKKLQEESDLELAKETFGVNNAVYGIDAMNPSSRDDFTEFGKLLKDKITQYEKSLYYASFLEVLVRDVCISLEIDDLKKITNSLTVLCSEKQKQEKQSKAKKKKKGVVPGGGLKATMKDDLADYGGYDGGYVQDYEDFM
# UniProt P12259, sequence (P12259 whole entry, looked up): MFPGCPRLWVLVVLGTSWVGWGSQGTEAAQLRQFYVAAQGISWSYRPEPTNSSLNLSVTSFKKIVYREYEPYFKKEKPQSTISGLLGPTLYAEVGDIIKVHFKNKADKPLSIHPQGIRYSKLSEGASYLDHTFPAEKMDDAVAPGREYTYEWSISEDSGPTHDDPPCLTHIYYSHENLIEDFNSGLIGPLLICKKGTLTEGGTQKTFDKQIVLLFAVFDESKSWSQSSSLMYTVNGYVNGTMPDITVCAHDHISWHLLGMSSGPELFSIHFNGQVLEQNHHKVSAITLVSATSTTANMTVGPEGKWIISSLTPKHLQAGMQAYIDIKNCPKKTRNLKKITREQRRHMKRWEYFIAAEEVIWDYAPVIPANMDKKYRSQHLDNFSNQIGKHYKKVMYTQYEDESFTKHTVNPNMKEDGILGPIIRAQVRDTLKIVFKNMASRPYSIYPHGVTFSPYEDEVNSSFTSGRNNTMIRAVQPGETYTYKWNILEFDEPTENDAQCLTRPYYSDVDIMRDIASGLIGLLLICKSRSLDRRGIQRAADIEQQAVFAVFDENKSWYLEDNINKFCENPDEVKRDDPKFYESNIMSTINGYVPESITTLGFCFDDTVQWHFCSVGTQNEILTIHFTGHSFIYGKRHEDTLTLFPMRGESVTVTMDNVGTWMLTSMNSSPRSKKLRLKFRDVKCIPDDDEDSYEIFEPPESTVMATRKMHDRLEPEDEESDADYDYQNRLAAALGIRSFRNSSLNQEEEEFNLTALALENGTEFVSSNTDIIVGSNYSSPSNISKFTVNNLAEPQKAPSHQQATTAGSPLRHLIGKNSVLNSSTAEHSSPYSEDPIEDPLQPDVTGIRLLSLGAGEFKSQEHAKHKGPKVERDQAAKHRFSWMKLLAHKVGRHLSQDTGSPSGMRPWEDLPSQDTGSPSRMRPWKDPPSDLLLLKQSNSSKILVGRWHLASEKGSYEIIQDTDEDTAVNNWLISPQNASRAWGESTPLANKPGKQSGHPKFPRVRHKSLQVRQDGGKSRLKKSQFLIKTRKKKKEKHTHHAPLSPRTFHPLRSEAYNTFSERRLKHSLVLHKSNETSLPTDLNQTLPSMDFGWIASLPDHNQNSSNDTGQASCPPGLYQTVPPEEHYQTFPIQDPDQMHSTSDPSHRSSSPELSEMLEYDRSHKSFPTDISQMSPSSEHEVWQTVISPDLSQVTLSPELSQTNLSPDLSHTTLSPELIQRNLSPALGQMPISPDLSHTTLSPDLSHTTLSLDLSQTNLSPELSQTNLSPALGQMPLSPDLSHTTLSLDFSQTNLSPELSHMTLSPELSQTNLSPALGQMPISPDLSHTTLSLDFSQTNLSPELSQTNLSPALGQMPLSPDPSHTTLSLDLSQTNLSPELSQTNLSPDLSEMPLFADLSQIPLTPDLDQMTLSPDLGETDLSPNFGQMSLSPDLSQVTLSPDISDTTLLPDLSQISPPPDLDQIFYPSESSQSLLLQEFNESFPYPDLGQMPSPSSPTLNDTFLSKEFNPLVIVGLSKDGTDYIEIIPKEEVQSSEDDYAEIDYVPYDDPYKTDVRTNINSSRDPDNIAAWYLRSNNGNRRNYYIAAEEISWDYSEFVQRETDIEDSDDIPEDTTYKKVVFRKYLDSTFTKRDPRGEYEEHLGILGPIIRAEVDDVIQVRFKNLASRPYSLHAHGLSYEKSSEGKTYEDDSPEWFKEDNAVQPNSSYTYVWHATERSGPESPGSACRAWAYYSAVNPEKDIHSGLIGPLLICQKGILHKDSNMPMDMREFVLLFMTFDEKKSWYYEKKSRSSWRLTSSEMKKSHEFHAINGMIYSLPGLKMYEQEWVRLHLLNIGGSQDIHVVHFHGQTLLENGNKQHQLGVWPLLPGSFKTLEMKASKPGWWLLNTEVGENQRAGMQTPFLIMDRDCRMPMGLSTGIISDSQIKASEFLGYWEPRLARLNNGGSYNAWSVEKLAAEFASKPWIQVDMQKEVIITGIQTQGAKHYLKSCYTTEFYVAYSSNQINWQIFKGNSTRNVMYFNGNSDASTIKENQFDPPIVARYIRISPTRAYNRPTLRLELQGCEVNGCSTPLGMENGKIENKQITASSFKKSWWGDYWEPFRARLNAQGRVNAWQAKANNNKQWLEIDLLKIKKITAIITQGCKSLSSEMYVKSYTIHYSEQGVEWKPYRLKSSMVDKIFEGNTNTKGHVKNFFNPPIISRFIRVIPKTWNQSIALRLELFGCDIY
# UniProt Q6P2E9, sequence (Q6P2E9 whole entry, looked up): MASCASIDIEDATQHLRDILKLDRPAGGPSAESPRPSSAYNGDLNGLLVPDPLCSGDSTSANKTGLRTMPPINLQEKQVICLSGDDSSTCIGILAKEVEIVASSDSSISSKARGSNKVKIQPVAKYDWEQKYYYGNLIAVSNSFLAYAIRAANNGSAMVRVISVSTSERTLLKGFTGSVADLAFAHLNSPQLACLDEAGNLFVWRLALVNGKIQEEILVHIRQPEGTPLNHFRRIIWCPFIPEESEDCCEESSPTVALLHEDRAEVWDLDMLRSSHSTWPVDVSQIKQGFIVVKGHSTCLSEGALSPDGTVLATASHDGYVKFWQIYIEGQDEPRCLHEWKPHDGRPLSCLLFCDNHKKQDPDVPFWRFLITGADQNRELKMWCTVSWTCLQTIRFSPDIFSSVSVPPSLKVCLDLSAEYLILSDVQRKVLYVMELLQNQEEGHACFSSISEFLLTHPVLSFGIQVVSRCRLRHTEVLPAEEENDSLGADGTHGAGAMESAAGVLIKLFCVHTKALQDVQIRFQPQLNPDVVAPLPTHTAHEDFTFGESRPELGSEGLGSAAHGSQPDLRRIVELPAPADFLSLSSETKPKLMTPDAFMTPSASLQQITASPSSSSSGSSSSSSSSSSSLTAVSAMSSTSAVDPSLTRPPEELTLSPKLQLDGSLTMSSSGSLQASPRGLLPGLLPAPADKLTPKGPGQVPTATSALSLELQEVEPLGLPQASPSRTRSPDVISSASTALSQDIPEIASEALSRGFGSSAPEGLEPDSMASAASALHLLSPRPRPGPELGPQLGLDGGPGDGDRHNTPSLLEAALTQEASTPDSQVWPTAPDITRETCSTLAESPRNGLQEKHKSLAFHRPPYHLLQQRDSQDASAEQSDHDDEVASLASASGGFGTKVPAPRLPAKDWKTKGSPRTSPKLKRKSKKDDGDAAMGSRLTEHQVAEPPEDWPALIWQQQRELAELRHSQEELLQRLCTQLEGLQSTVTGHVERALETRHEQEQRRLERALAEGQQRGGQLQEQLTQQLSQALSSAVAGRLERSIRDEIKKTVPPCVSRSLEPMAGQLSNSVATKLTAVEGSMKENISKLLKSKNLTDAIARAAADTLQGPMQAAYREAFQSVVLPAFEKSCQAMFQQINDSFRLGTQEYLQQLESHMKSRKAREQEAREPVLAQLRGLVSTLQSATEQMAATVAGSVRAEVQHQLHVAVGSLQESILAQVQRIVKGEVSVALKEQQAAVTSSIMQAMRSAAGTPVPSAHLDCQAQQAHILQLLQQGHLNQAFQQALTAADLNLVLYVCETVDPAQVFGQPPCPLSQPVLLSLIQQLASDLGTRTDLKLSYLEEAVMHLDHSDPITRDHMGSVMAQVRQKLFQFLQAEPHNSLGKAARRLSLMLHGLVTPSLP
# UniProt O60231, sequence (O60231 whole entry, looked up): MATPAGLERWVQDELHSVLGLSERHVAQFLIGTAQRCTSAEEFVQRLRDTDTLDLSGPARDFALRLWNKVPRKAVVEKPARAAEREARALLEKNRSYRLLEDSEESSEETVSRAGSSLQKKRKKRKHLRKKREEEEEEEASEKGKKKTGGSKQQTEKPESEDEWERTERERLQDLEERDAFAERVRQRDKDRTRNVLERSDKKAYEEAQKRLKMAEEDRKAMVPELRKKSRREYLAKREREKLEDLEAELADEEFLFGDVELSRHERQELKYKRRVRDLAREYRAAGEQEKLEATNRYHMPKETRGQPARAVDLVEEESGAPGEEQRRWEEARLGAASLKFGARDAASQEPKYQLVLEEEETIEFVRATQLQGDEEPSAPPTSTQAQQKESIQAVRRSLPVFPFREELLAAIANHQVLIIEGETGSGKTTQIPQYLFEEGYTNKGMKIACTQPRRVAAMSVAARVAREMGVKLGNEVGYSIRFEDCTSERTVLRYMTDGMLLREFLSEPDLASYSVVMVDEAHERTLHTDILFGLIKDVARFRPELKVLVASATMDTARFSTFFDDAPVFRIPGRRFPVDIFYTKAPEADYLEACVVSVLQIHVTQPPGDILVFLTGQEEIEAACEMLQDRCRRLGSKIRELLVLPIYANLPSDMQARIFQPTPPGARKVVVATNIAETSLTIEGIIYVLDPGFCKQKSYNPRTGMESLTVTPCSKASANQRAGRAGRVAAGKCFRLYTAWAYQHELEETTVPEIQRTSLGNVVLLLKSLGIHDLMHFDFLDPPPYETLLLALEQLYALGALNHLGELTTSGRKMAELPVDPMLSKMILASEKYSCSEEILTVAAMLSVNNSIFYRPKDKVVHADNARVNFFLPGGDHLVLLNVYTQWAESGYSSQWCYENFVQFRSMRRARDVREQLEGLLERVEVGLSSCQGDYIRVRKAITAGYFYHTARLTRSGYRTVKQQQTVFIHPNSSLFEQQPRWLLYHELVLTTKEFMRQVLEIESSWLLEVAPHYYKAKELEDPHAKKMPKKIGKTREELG
# UniProt Q96DA6, sequence (Q96DA6 whole entry, looked up): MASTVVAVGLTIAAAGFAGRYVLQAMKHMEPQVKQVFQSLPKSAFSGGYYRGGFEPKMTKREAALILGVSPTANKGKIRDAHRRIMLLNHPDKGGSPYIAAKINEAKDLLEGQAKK
Target,log2 fold change [1],log2 fold change [2],log2 fold change [3],log2 fold change [4],log2 fold change [5],log2 fold change [6],log2 fold change [7],log2 fold change [8],log2 fold change [9],log2 fold change [10]
DNAH11 (UniProt Q96DT5),-0.109,0.064,-0.13,0.044,-0.007,0.199,-0.15,0.17,0.111,-0.051
DHX16 (UniProt O60231),-0.014,-0.018,0.024,0.036,-0.002,0.017,0.059,-0.011,0.017,0.032
ERCC2 (UniProt P18074),-0.024,0.014,-0.005,-0.038,0.035,0.166,0.036,0.021,0.095,-0.007
EIF3J (UniProt O75822),0.01,-0.026,-0.005,0.039,-0.068,0.05,-0.022,0.004,0.011,0.046
DNAJC1 (UniProt Q96KC8),0.027,0,0.014,0.049,-0.079,-0.007,0.037,-0.13,-0.013,0.047
DCAF10 (UniProt Q5QP82),-0.024,0.121,-0.015,-0.009,0.012,-0.044,0.002,-0.121,-0.094,-0.006
EEA1 (UniProt Q15075),-0.027,0.009,0.009,0.011,-0.035,-0.024,0.003,-0.036,-0.01,0.009
EBNA1BP2 (UniProt Q99848),-0.014,-0.033,-0.07,-0.153,0.438,-0.042,0.004,0.113,0.174,-0.187
EEF1A1 (UniProt P68104),-0.069,-0.068,0,0.052,0.086,0.031,0.022,0.089,-0.044,0.052
DFFB (UniProt O76075),-0.023,-0.013,0.013,0.019,-0.04,0.055,0,-0.109,-0.059,0.034
DMAC1 (UniProt Q96GE9),-0.173,0.041,0.116,0.005,-0.071,-0.18,-0.035,-0.04,-0.179,0.074
DDX46 (UniProt Q7L014),0.123,-0.117,0,0.069,-0.069,0.099,0.136,0.001,0.171,0.13
F5 (UniProt P12259),0.056,0.036,-0.027,0.011,-0.04,0.066,-0.016,-0.036,-0.01,0.034
CTSZ (UniProt Q9UBR2),-0.009,-0.004,0.025,0.002,-0.009,-0.026,-0.045,-0.017,0.152,0.027
ESS2 (UniProt Q96DF8),-0.085,0.091,-0.024,-0.018,0.032,-0.01,-0.013,-0.075,-0.01,-0.025
CUTA isoform 2 (UniProt O60888),-0.121,-0.011,0.013,0.044,0.169,0,0.044,0.16,-0.044,0.015
CTSH (UniProt P09668),-0.007,0.066,0.013,0.093,-0.047,0.023,-0.034,0.157,0.003,-0.019
E2F4 (UniProt Q16254),0.031,0.011,0.087,0.079,0.034,-0.001,0.02,0.021,0.05,0.054
DTNBP1 (UniProt Q96EV8),-0.078,0.006,0.001,0.055,-0.022,0.021,0.017,-0.026,-0.014,0.01
EOGT (UniProt Q5NDL2),-0.043,-0.073,-0.088,-0.052,0.033,-0.05,-0.098,-0.043,0.02,-0.026
DCTN1 isoform 4 (UniProt Q14203),0.022,-0.017,0.015,-0.039,0.116,-0.015,0.019,0.102,0.104,0.033
FAM50A (UniProt Q14320),0.041,-0.059,0.019,0.057,-0.069,0.049,0.035,0.014,0.102,0.026
FAM118B (UniProt Q9BPY3),0,0.03,0.037,0.055,0.099,0.048,0.003,0.044,0.063,0.093
EPHX2 (UniProt P34913),0.112,0.129,0.031,-0.017,0.193,-0.012,-0.025,-0.075,-0.014,-0.029
DTWD1 (UniProt Q8N5C7),0.05,-0.042,0.023,0.081,-0.072,0.115,-0.013,0.036,-0.172,-0.027
DNAJC19 (UniProt Q96DA6),-0.02,0.001,0.043,0.069,-0.121,0.003,0.035,-0.013,0.005,0.007
EIF2AK1 (UniProt Q9BQI3),-0.027,-0.007,0.079,-0.019,-0.087,0.005,0.044,0.179,-0.051,-0.017
EDC4 (UniProt Q6P2E9),0.004,-0.048,-0.022,-0.035,0.022,0.035,0.03,0.029,0.031,0.057
DHCR7 (UniProt Q9UBM7),-0.037,-0.028,-0.055,0.023,0.104,0.011,0.039,0.139,0.808 (active),0.204
FAAP100 (UniProt Q0VG06),-0.004,-0.001,-0.039,0.066,-0.327 (active),0,-0.033,0.167,0.024,0.051
